An excerpt weighted towards active compounds, which were near 0.92% of everything screened.
NS1 function inh: influenza NS1 inhibition. Potency, µM (top dose mostly 46.1 µM), for inactives: at the highest dose activity, positive = more growth. 270,000 tested, 0.4% active. AID 2326; calls by dose curve; also: potency is read from the fitted curve at half-maximal effect; actives are rising curves; nearly all actives have a fitted effect of over 50% in size
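OD600 was taken as the measure of yeast growth restored by compound in an NS1-expressing S. cerevisiae strain. Cells had been washed out of glucose medium and diluted 1:100 into galactose -URA medium, pH 6.0.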
RE007 growth inh: less growth of the S. pombe RE007 Vpr strain; Potency, µM (top dose mostly 92.2 µM), for the others: at the top dose activity change, negative = less growth, usual class: inhibitors; AID 651644; 360,000 tested, 0.21% active; S. pombe RE007 Vpr strain, BacTiter-Glo ATP luminescence, 24 h; active = well fitted falling curve with a large enough effect; inconclusive = small, poorly fitted or top-dose-only effect; inactive = no such curve, though single readings can be large or run the other way; also: potency is read from the fitted curve at half-maximal effect; % is scaled to controls: 0 for no effect and ±100 for the full control effect; nearly all actives have a fitted effect of over 50% in size
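Fission yeast strain RE007, carrying one chromosomally integrated HIV-1 vpr copy, was seeded at OD 0.01 in PMG+AL medium with 23 nL pinned compound. After 24 h at 30 °C and 99% humidity, viability was read by BacTiter-Glo luminescence.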
Tb PYK inh: blocks Trypanosoma brucei pyruvate kinase | Q57TT1 | 410,000 tested, 0.12% active | TbPYK enzyme, Kinase-Glo Plus ATP luminescence, 45 min | Potency, µM (titrated, usually from 76.8 µM), without a hit: top-dose activity, negative = inhibition, usual class: inhibitors; also: potency is read from the fitted curve at half-maximal effect; % is scaled to controls: 0 for no effect and ±100 for the full control effect; nearly all actives have a fitted effect of over 50% in size
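Glycolytic pyruvate kinase of T. brucei was incubated with substrate, test compound and 130 uM ADP for 45 minutes at room temperature. Luminescent Kinase-Glo Plus signal was measured after 10 minutes.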
AMA1 RON2 block: disrupts binding of P. falciparum AMA1 to RON2; AlphaScreen AMA1-biotinylated RON2 peptide binding; 360,000 tested, 0.2% active; Potency, µM (highest dose often 58.2 µM), without a hit: top-dose activity change, negative = inhibition, hits mostly inhibitors; AID 720542;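 also: potency is read from the fitted curve at half-maximal effect; 0% = vehicle wells and -100% = peptide control; nearly all actives have a fitted effect of over 45% in size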
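AMA1 (3D7) with his tag at 25 nM final met compounds first, then biotinylated RON2 peptide at 25 nM; detection used donor plus acceptor beads, 10 µg/mL apiece, read by AlphaScreen after 30 min at room temperature.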
LmPK inhibitor: inhibitors of Leishmania mexicana pyruvate kinase; Q27686; 290,000 tested, 0.37% active; Potency, µM (top dose mostly 57.5 µM), for inactives: top-dose activity change, negative = inhibition, actives largely listed as inhibitors; purified LmPK, Kinase-Glo ATP luminescence, 1 h; also: potency is read from the fitted curve at half-maximal effect; % is scaled to controls: 0 for no effect and ±100 for the full control effect
Target sequence (Q27686 whole entry, looked up): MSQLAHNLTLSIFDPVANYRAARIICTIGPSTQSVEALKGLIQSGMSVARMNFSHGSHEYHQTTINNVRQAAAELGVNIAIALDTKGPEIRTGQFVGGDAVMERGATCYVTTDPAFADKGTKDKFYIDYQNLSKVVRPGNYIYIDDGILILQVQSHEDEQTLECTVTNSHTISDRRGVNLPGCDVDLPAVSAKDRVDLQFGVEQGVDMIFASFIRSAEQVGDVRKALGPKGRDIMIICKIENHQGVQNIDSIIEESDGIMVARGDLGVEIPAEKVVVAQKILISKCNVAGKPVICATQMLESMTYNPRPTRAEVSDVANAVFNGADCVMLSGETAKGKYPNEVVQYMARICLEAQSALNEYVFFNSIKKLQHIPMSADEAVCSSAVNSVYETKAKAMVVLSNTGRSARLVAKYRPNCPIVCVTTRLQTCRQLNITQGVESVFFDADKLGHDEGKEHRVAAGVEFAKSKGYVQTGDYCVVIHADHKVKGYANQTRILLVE
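In 50 mM imidazole pH 7.2 with 7 mM MgCl2, LmPK (0.1 nM) turned over PEP (0.5 mM) and ADP (0.1 mM) for 1 h at room temperature. Luciferase read-out of ATP.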
NS1 inh valid: influenza NS1 function inhibition validation; AID 492980; influenza NS1 function cell assay, 15-point titration; 1,400 tested, under 10 active; shares compounds with NS1 function inh; activity change, negative = inhibition, % at 32.9 µM; calls by dose curve; also: 0% is about no effect
PR8 titer: influenza virus titer reduction, NS1 project; 95 tested, 30% active; shares compounds with NS1 function inh; virus titer (log TCID50), log10 TCID50 at 5 µM; MDCK infected influenza A/PR/8/34, virus titer TCID50; hits give low values; AID 504647; call rule not given here
* = called active by the depositor; ? = inconclusive; · = no result given; ! = not active in a repeat; [ ] = remark or other dose. Unless noted, calls follow the shape of the dose curve; as a rule, active = well fitted curve in the direction sought with a large enough effect; inconclusive = small, poorly fitted or top-dose-only effect, or another doubt; inactive = no such curve, though single readings can be large; an effect the other way counts as inactive or inconclusive.

SMILES | NS1 function inh | RE007 growth inh | Tb PYK inh | AMA1 RON2 block | LmPK inhibitor | NS1 inh valid | others
O=C(Nc1ccc(F)c(Cl)c1)N1CC=C(c2c[nH]c3ccccc23)CC1 | · | · | 3.6%[15.4 µM] | · | · | ·
CC(NNC(=O)c1ccccc1)c1ccccc1 (stereo unspecified) | · | · | -6.6% | · | · | ·
COc1ccccc1NC(=O)C/C(N)=N/O | 12.6µM* | -12.1% | -2.6% | 36.2% | 3.5% | 17.3
CCCCC(C(=O)O)C(C)CC(=O)Nc1ccn(-c2ccccc2)n1 (stereo unspecified) | 2.82µM* | 3.3% | 3.7% | 9.8% | 5.1% | 27.6
COc1ccc(/C=N/Nc2nc(-c3cccc(S(=O)(=O)N4CCCC4)c3)cs2)cc1OC | 12.6µM* | 8.7% | -11.6% | 15.5% | -1.1% | 19.0
CCc1ccc(NC(=O)C(C)OC(=O)c2cccc(S(=O)(=O)N3CCc4ccccc4C3)c2)cc1 (stereo unspecified) | 14.1µM* | -5.1% | -25.1% | -14.9% | 1.1% | -19.2
CC(NC(=O)c1ccc([N+](=O)[O-])o1)C12CC3CC(CC(C3)C1)C2 (stereo unspecified) | -75.9% | 15.9% | 5.4% | -9.6% | -0.3% | ·
CN(C)CCN=Cc1c(O)n(-c2cccc3ccccc23)c(=O)[nH]c1=O | ? | -12.8% | -3.6% | 50.6% | 0.0% | 7.4
COc1cc([C@@H]2c3cc4c(cc3[C@@H](O[C@@H]3O[C@H]5CO[C@H](C)O[C@H]5[C@H](O)[C@@H]3O)[C@H]3COC(=O)[C@H]23)OCO4)cc(OC)c1OP(=O)(O)O | · | · | 5.6% | · | · | ·
O=C(/C=C/c1ccc(Cl)cc1Cl)NC(=S)Nc1ccc(CN2CCOCC2)cc1 | ? | 1.8% | 3.6% | 20.6% | -2.9% | 24.7
COc1ccc(OC)c(-c2c3c([nH]c(=S)c2C#N)CCCC3)c1 | 11.0% | -22.3% | ? | 44.9% | 2.6% | ·
[ClH+][Cu][ClH+].[Cu].[OH2+]c1ccc2ccccc2c1CN1CCCCC1.[OH2+]c1ccc2ccccc2c1CN1CCCCC1 | 0.0% | · | · | · | · | ·
CCOC(=O)C1=C(C)NC2=C(C(=O)CCC2)C1c1cc(OC)ccc1OC (stereo unspecified) | -0.2% | -1.2% | 2.1% | 1.7% | 0.1% | ·
O=C1CSC(=S)N1/N=C/c1cccnc1 | 1.12µM* | -0.8% | -17.8% | 53.5% | -3.2% | 27.5
Cc1nn(CC(=O)NCc2ccccc2Cl)c(=O)c2cccn12 | · | · | -5.9% | · | · | ·
O=C1c2cccc3c(N4CCOCC4)c([N+](=O)[O-])cc(c23)C(=O)N1c1cccc2ccccc12 | ? | 2.0% | -7.0% | 0.0% | 0.2% | -1.7
Cn1cc(CN(Cc2ccccn2)C[C@@H]2CCC(=O)N2)c(-c2ccccc2F)n1 | 1.6% | 2.1% | -6.2% | 104.9% | -7.1% | ·
COc1ccc(C(=O)NCC2(c3ccccc3)CCCC2)c(OC)c1 | -4.8% | -6.1% | 7.4% | -9.4% | -1.4% | ·
CC1(c2ccc(OCC#N)cc2)C=C(c2ccc(OCC#N)cc2)n2nc(C(F)(F)F)nc2N1 (stereo unspecified) | 10µM* | 31.4% | 1.5% | 0.4% | 0.4% | ?
Cc1ccc(Cn2nnc3c(=O)[nH]c(C4CCCN(S(=O)(=O)c5ccc(F)cc5)C4)nc32)cc1 (stereo unspecified) | 2.6% | 6.8% | -1.4% | -5.7% | 4.8% | ·
CCOc1cc(-c2ccc(OC(=O)c3ccc(C)cc3)c(OC)c2)cc(=O)c2c(C)oc(C)c12 | · | · | -8.1% | · | · | ·
O=c1cc(O)c2sc(Nc3cccc(C(F)(F)F)c3)nc2[nH]1 | ? | -4.6% | -7.3% | -2.7%[2.32 µM] | -1.9% | ·
COc1ccc(CNC(=O)c2cc(-c3cccc(OC)c3)on2)cc1 | -10.2% | · | · | · | · | ·
CCn1c(SCC(=O)O)nnc1-c1cc2c(C)nn(-c3ccccc3)c2s1 | ? | -14.8% | -9.6% | -1.0% | 3.5% | 8.0
CC(C)CC(C(=O)O)C(C)CC(=O)Nc1ccn(-c2ccccc2)n1 (stereo unspecified) | 14.1% | 12.3% | 5.6% | 4.6% | 4.7% | ·
SMILES | NS1 function inh | RE007 growth inh | Tb PYK inh | AMA1 RON2 block | LmPK inhibitor | NS1 inh valid | others
COC(=O)[C@@]1(Cc2ccc(F)cc2)[C@H]2c3cc(C(=O)N4CCCC4)n(CCc4c[nH]c5ccc(OC)cc45)c3C[C@H]2CN1C(=O)c1ccccc1 | 12.6µM* | · | · | · | -0.5% | 15.7
CN(C)c1ccc(C(=O)OCC(=O)N2CCOCC2)cc1 | ? | -10.1% | 7.8% | 15.8% | -7.9% | 3.3
Cc1nc2sc(C)c(C)n2c(=O)c1S(=O)(=O)N1CCN(c2ccccc2F)CC1 | · | · | -5.1% | · | · | ·
C=CC(=O)O | · | · | -2.3% | · | · | ·
O=C(O)c1cc(-c2ccco2)nc2ccc(Br)cc12 | 20µM*! | -29.8% | 17.8µM*! | ? | 2.7% | 10.6
CO[C@H]1C[C@@H]2CC[C@@H](C)[C@@](O)(O2)C(=O)C(=O)N2CCCC[C@H]2C(=O)O[C@H]([C@H](C)C[C@@H]2CC[C@@H](OCCO)[C@H](OC)C2)CC(=O)[C@H](C)/C=C(\C)[C@@H](O)[C@@H](OC)C(=O)[C@H](C)C[C@H](C)/C=C/C=C/C=C/1C | · | · | 2.8% | · | · | ·
Cc1cc(C)cc(NC(=O)C2CCCN(S(=O)(=O)c3cccc4nsnc34)C2)c1 (stereo unspecified) | · | · | 2.6% | · | · | ·
CC(C)OCCCn1c(=O)c2ccccc2n2c(-c3cc(Cl)ccc3O)nnc12 | · | · | -0.4% | · | · | ·
CC(CNC(=O)c1cc2ccccn2n1)c1ccccc1 (stereo unspecified) | · | · | 1.8% | · | · | ·
COc1ccc(-c2ccc(SCc3ccccn3)nn2)cc1OC | · | -9.2% | 10.8% | 20.4% | 1.7% | ·
CCCCC(F)(F)[C@@]1(O)CC[C@H]2[C@H](CC(=O)[C@@H]2CCCCCCC(=O)O)O1 | · | · | 0.8% | · | · | ·
COc1ccccc1C/C(N)=N/OC(=O)COc1ccc(C)cc1 | ? | 0.2% | 3.3% | 34.4% | -3.1% | ?
COc1cccc(CNC(=O)CSC2=Nc3ccccc3N=C(c3ccc(F)cc3)C2)c1 | · | · | 1.7% | · | · | ·
CC(C)[C@@]1(NC(=O)[C@@H]2C[C@@H]3c4cccc5[nH]cc(c45)C[C@H]3N(C)C2)O[C@@]2(O)C3CCCN3C(=O)[C@H](Cc3ccccc3)N2C1=O (stereo partly specified) | 5.62µM* | · | · | · | · | ?
COc1ccc2cc(C(=O)CCC(=O)O)ccc2c1 | -6.2% | · | · | · | · | ·
CC1=NN(Cc2cc(C(C)(C)C)c(O)c(C(C)(C)C)c2)C(=O)C1 | 14.1µM* | 7.1% | 0.6% | 50.6% | -2.8% | ?

Source: PubChem (National Center for Advancing Translational Sciences (NCATS))
